Screening results: PubChem, several laboratories
HSF1 inh = HSF1 inhibition; NIH3T3-HGL HSE-luciferase, MG132-induced, luminescence 8 h; stronger effect = lower value; activity change, negative = inhibition, % at 7.5 µM (by protocol); 300,000 tested, 0.77% active;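 active means more than half of replicate wells show activity change below -50%, luminescence cut by over half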;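 further: luciferase reports HSF-1 transcriptional activity via heat shock element; 0% = median of DMSO wells and -100% = zero luminescence signal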
NR0B1 inh = NR0B1 (DAX1) inhibition | HEK293 Gal4-DAX1 luciferase reporter, luminescence | inhibition, % at 6.75 µM | 340,000 tested, 0.99% active;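 active means inhibition above the mean over all tested compounds plus 3 SD, cut at about 4.2% in these data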;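 further: 0% = DAX1-transfected cells with DMSO and 100% = empty-vector control cells with DMSO; inhibition shows as a rise in luminescence from relieved DAX1 repression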
FXN GAA850 act = increases GAA850 frataxin promoter reporter activity; AID 540364; HEK293 lucGAA850 FXN promoter luciferase reporter, 24 h; percent of 10 µM SAHA response; 360,000 tested, 0.56% active; activation, % at 6 µM;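 active means activation above the average of all compounds screened plus 3 SD, cutoff fixed separately per campaign, cut at about 7.5% in these data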;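 further: 0% = DMSO wells and 100% = 10 µM SAHA wells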
AHR act = human AHR activation; P35869; AHR-responsive luciferase reporter cells, luminescence; activation, % at 5 µM; 320,000 tested, 2.5% active; AID 2796; in the data active means activation above about 47%;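 further: 0% = vehicle wells and 100% = reference agonist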
Target sequence (P35869 whole entry, looked up): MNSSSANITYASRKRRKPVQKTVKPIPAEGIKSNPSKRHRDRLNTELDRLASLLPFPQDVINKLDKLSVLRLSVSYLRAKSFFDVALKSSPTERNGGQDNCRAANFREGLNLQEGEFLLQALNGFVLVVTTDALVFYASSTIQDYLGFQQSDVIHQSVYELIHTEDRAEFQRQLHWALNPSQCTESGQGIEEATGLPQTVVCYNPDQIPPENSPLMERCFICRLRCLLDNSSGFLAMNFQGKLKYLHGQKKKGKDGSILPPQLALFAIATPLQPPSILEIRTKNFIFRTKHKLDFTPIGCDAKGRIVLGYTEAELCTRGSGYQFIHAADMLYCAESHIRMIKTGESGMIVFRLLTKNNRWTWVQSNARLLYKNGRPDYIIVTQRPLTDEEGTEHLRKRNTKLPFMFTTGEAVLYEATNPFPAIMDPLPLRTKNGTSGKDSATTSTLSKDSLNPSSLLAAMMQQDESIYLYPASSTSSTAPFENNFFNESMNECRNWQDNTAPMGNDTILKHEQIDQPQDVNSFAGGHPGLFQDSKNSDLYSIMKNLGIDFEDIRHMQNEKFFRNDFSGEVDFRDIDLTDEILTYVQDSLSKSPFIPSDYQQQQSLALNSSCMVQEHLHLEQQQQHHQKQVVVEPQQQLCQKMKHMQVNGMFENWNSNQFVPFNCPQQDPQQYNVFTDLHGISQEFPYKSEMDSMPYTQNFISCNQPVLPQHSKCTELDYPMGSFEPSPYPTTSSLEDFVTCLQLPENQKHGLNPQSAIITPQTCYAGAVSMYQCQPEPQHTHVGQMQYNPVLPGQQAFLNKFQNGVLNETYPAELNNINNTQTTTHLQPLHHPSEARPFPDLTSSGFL
HSP90 refold inh = blocks HSP90-mediated luciferase refolding in reticulocyte lysate | Rabbit reticulocyte lysate, luciferase refolding luminescence, 3 h | inhibition, % at 5.6 µM | 290,000 tested, 0.91% active;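 active means inhibition above the screen-wide mean plus 3 SD, computed separately per campaign, cut at about 16% in these data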;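 further: 0% = DMSO wells and 100% = 60 µM geldanamycin wells; inhibitors lower the luminescence because luciferase stays unfolded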
HSF1 activator = increases HSF-1 driven luciferase reporter signal. NIH3T3-HGL HSF-1 luciferase reporter, MG132, 8 h; 100% = twice DMSO control signal. activation, % at 9 µM. AID 504408. 300,000 tested, 1.7% active;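 active means mean replicate activation of at least 50% with a set share of replicates each reaching 50%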;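 further: 0% = median of the neutral control wells and 100% = twice that signal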
Starred values were filed as active, the others as inactive; x = not tested or not shown. Compounds with a hit are over-represented: about 5.9% of the library has one in this group of screens.

SMILES	HSF1 inh	NR0B1 inh	FXN GAA850 act	AHR act	HSP90 refold inh	HSF1 activator
CCCC(=O)N/C(N)=N/c1nc(C)c2ccccc2n1	3.3	0.6	1.4	59.7*	-0.3	7.4
CCCN1C(=O)c2cc(C(=O)NCCc3cccc(C)c3)ccc2C1O (stereo unspecified)	4.6	-0.9	1.0	4.4	-2.0	-2.7
Cc1nnc(NCc2cccc(Cl)c2)c2ccccc12	1.8	0.8	0.9	11.0	5.7	7.1
Cn1c(CC(=O)NNC(=O)c2ccccc2[N+](=O)[O-])nc2ccccc21	x	-1.2	2.8	24.5	x	x
CCn1c(=O)cc(OCC(=O)Nc2ccccc2C#N)c2ccccc21	-1.4	2.4	-0.7	72.5*	-2.9	17.8
Cc1ccc(-c2cc(C(=O)N3CCN(c4ncccn4)CC3)c3cc(Br)ccc3n2)o1	47.3	-0.6	-0.5	1.1	4.3	75.7*
CC1CCC(NS(=O)(=O)c2ccc(N3CCCC3=O)cc2)CC1 (stereo unspecified)	-4.0	-2.0	-1.0	-0.9	-3.6	6.8
N#Cc1cc([N+](=O)[O-])ccc1N1CCN(c2ccccc2O)CC1	6.9	-1.6	2.2	-7.2	-1.1	9.8
CC(C)=CCc1c(O)cc2c(c1O)C(=O)CC(c1ccccc1)O2 (stereo unspecified)	-13.3	-1.2	-1.9	51.2*	x	-20.1
O=C(NCc1ccco1)C1CCN(S(=O)(=O)c2cccc([N+](=O)[O-])c2)CC1	-79.8*	-0.3	-0.5	0.3	2.7	-83.6
O=S(=O)(Nc1nc2ccccc2nc1N1CCN(c2ccccn2)CC1)c1ccc(Cl)cc1	x	1.4	2.0	x	-0.2	x
CC(=O)Nc1cccc(C(=O)N/N=C/c2cccnc2)c1	-2.1	1.9	0.4	12.0	2.3	-1.4
O=C(NCCn1cc(SCC(=O)N2CCOCC2)c2ccccc21)c1ccccc1	-7.3	0.0	-0.3	-1.4	6.8	-16.2
O=C(O)c1ccnc(C(=O)O)c1	-0.3	4.5*	4.2	-1.3	2.0	-1.6
COc1ccc(-c2cn3ccccc3n2)cc1[N+](=O)[O-]	27.9	2.1	6.2	1.7	2.7	54.8*
C[C@H]1Cn2cnc(C(=O)Nc3cccc(Cl)c3)c2C(=O)N1	x	-1.4	-3.9	x	x	x
CCSc1nnc(NC(=O)C2CCCN(S(=O)(=O)c3cnc[nH]3)C2)s1 (stereo unspecified)	-7.1	13.3*	0.4	3.0	-0.7	4.3
c1ccc(-n2cnc3cc(NCc4ccncc4)ccc32)cc1	9.4	2.7	-3.7	17.5	-1.5	15.9
Cn1c(SCC(=O)NCC2CCCO2)ncc(C(=O)Nc2ccc(Cl)cc2)c1=O (stereo unspecified)	29.2	3.3	-0.1	55.9*	x	57.5*
Cc1cc(C)cc(NC(=O)N2CCN(Cc3ccc4c(c3)OCO4)CC2)c1	-57.8*	3.1	0.1	-0.2	0.6	-62.7
Cc1cc(-c2ccc(C)c(S(=O)(=O)NCCC(C)N3CCCCCC3)c2)on1 (stereo unspecified)	-67.2*	0.3	-0.6	-1.0	0.7	-72.8
CCOc1cccc(/C=N/NC(=O)c2ccc3c(c2)OCCO3)c1O	14.7	-3.8	-7.9	10.1	-2.8	23.0
CC1CCC2(CC1)NC(=O)N(CC(=O)N1c3ccccc3CC1C)C2=O (stereo unspecified)	x	0.4	1.6	2.8	x	x
CCN1CCCC1CN(Cc1cc2ccc(C)cc2[nH]c1=O)C(=S)Nc1cccc(OC)c1 (stereo unspecified)	14.2	0.2	0.8	58.7*	5.7	59.8*
COc1ccc([C@H]2CC(=O)C=C(c3ccc(Cl)c(C(F)(F)F)c3)C2)cc1OC	x	0.8	3.9	1.1	x	x
SMILES	HSF1 inh	NR0B1 inh	FXN GAA850 act	AHR act	HSP90 refold inh	HSF1 activator
CC1SC(c2ccc(F)cc2)N(CCc2ccccc2)C1=O (stereo unspecified)	17.1	-0.8	3.0	8.6	-7.9	-1.2
COc1cccc(C(C)(O)c2nc(-c3ccc(F)cc3OC)cs2)c1 (stereo unspecified)	x	x	1.8	x	x	x
COc1ccc(C2=NOC(Cn3nc(C(=O)NCc4ccccc4OC)cc3-c3ccccc3)C2)cc1 (stereo unspecified)	-13.6	-3.0	-3.7	5.2	x	-13.9
COc1ccccc1CCN=C(N)NS(=O)(=O)c1ccc(C)c(C)c1	-8.9	0.5	1.7	-1.1	-5.8	2.0
CCCC(C(=O)NCC1CCCO1)N(C(=O)CNS(=O)(=O)c1ccccc1)c1ccc(F)cc1 (stereo unspecified)	8.2	4.6*	4.0	-1.8	-1.3	21.7
CC(C)(C)c1ccc(NC(=S)NCc2cccnc2)cc1	1.2	5.2*	0.8	11.1	0.5	24.2
O=C(Nc1ccccc1)c1sccc1Oc1ccc([N+](=O)[O-])cc1F	-0.8	0.5	-1.6	-0.7	1.3	4.2
O=C1c2ccccc2NC(c2ccc(-c3ccccc3F)o2)N1O (stereo unspecified)	x	2.4	1.0	53.7*	x	x
Cc1ccc2c(CN3CC(C)CC(C)C3)cc(=O)oc2c1C (stereo unspecified)	4.1	-1.2	1.9	2.1	-1.5	11.4
O=C(Nc1ccc(S(=O)(=O)N2CCCC2)cc1)c1cc(=O)c2ccccc2o1	-2.2	4.3*	2.1	11.7	1.8	0.2
O=C1c2ccccc2C(=O)c2cc(NC(=O)C3CC3)ccc21	15.6	2.5	4.7	168.4*	-4.4	22.9
C[C@H](NC(=O)c1ccc(Cl)cc1)C(=O)NCCc1ccc(S(N)(=O)=O)cc1	-4.3	0.6	1.5	2.4	0.8	0.8
Oc1ccc(Br)cc1-c1cc(-c2ccc(Cl)cc2)n[nH]1	10.7	0.1	1.1	49.4*	-2.9	31.6
O=c1c2cc(Br)ccc2nc(-c2ccc(Cl)cc2)n1O	-1.2	-0.5	-0.4	50.2*	10.2	-1.1
C=CCNC(=S)Nc1sc2c(c1C(N)=O)CCCC2	-5.7	x	2.2	58.4*	-4.4	2.2
Cc1ccc(C(O)c2ncc(-c3ccc4ccccc4c3)[nH]2)c(C)c1 (stereo unspecified)	x	x	0.0	x	x	x
Cc1nc2ccc(S(=O)(=O)Nc3cccc(-c4nc5cccnc5s4)c3C)cc2s1	5.6	-0.6	0.1	0.8	3.9	-20.4
O=C(NC1CCCCC1)C1CCCN1S(=O)(=O)c1cccc2nsnc12 (stereo unspecified)	8.0	-0.2	4.4	1.6	0.9	53.8*
CCNc1nc(CC)nc2c1oc1ccccc12	-0.9	-1.6	2.1	17.2	-2.2	10.1
C=CCOc1c(Br)cc(CNc2ccc(NC(=O)C(C)C)c(OC)c2)cc1OCC	-4.0	-1.4	-2.8	67.4*	0.1	13.3
COc1ccc(OC)c2sc(NC(=O)CCSc3ccccc3)nc12	3.9	-0.8	-1.0	58.9*	-2.4	12.8
O=C(C1CC1)N1CCN(S(=O)(=O)c2ccc3c(c2)OCCO3)CC1	3.1	-0.2	3.4	55.0*	-1.6	12.3
O=C(COC(=O)c1cccc(OC(F)F)c1)NC1CCCC1	-2.9	0.7	1.8	-0.2	-2.5	4.4
O=[N+]([O-])c1ccc(/C=[N+](\[O-])[C@@H]2CCCC[C@@H]2/[N+]([O-])=C/c2ccc([N+](=O)[O-])o2)o1	50.0	-0.4	5.5	0.9	6.6	70.7*
CCc1ccc2c(c1)/C(=C/C(=O)c1cccs1)C(=O)N2	9.9	-0.6	-3.8	18.6	2.5	-5.7
Cc1cccc(C)c1OCC(O)Cn1nnc2ccccc21 (stereo unspecified)	5.6	1.0	-1.4	-1.3	0.8	7.3
